{"source": "PubChem BioAssay (EPA / NIEHS)", "note": "Results filed as inconclusive are left out. Active and inactive are the calls of the source. How the source made its calls: active means hit-call score of the fitted dose curve at least 0.9, where 1 is the maximum; inconclusive means response in the unintended direction; inactive means score below 0.9."}
{"biological_target": "Estrogen-related receptor gamma (Homo sapiens) (UniProt P62508)", "sequence (P62508 whole entry, looked up)": "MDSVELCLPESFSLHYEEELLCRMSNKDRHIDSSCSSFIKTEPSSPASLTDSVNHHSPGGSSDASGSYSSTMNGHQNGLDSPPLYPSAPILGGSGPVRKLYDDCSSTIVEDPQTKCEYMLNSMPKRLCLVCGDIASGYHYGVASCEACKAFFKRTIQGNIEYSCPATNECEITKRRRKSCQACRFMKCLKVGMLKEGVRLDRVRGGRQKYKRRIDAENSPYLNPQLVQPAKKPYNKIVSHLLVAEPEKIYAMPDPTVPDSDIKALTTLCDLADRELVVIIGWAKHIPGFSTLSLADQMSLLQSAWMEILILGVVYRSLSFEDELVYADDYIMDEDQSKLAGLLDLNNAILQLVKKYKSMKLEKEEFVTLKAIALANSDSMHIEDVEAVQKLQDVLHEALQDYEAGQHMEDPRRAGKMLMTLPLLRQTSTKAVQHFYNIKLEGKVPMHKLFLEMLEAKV", "assay": "ATG_ERRg_TRANS: Attagene TRANS-FACTORIAL HepG2 Assay for human Estrogen-Related Receptor gamma (ERRg) (AID 2282977);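 further: hits increase reporter signal over DMSO so potencies reflect activators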", "details": "HepG2 Attagene TRANS reporter, ERRg transactivation", "method": "ATG_TRANS is a cell-based, multiplexed-readout assay that uses HepG2, a human liver cell line, with measurements taken at 24 hours after chemical dosing in a 24-well plate.ATG_ERRg_TRANS is one of 30 assay component(s) measured or calculated from the ATG_TRANS assay. It is designed to make measurements of mRNA induction, a form of inducible reporter, as detected with fluorescence intensity signals by Reverse transcription polymerase chain reaction (RT-PCR) and Capillary electrophoresis technology.Data from the assay component ATG_ERRg_TRANS was analyzed into 1 assay endpoint. This assay endpoint, ATG_ERRg_TRANS, was analyzed in the positive analysis fitting direction relative to DMSO as the negative control and baseline of activity. Using a type of inducible reporter, measures of mRNA for gain-of-signal activity can be used to understand the reporter gene at the transcription factor-level as they relate to the gene ESRRG. Furthermore, this assay endpoint can be referred to as a primary readout, because this assay has produced multiple assay endpoints where this one serves a reporter gene function. To generalize the intended target to other relatable targets, this assay endpoint is annotated to the nuclear receptor intended target family, where the subfamily is steroidal.\nHuman liver HepG2 cells are transiently transfected with multiple reporter transcription units (MRTUs) in 6-well plates using FuGene 6 reagent (Roche; 3 ml FuGene/1 mg DNA). The MRTU constructs are regulated by a cis-regulating element (promoter). […] A major difference between the CIS and TRANS system is that in CIS activities of endogenous TFs are measured, whereas the TRANS assay evaluates changes in activities of exogenous, chimeric NR-Gal4 proteins. […] At the end of 24 hour incubation, total RNA was isolated using TriZol reagent (Invitrogen). The isolated RNA is then reverse-transcribed using oligo(dT) primer and Mo-MLV reverse transcriptase (Invitrogen) with DNAse I (Ambion) treatment for 30 min. The one-tenth of the produced cDNA was amplified by PCR using Taq DNA polymerase (Invitrogen) and two reporter sequence-specific primers. The PCR products were fluorescently labeled by primer extension with 6-arboxyfluorescein (6-FAM) 5'-labeled reporter sequence-specific primer (2 min at 95 C, 20 s at 68 C and 10 min at 72 C) and these products were digested with 5U of HpaI (New England Biolabs) for 2h at 37 C. The fragments were purified using Qiaquick PCR columns (Qiagen), analyzed on an ABI 3130xL genetic analyzer (Applied Biosystems) with peak positions identified by using a set of X-rhodamine (ROX)-labeled MapMarker1000 molecular weight standards (BioVentures). The raw capillary electrophoresis data was processed using Attagraph software (Attagene)."}
{"smiles": "O=C(/C=C/c1ccc(O)cc1)CC(=O)/C=C/c1ccc(O)cc1", "outcome": "inactive"}
{"smiles": "CC(O)CO", "note": "(stereo not drawn)", "outcome": "inactive"}
{"smiles": "CC(=O)CC(C)(C)O", "outcome": "inactive"}
{"smiles": "CCC(=C(c1ccc(O)cc1)c1ccc(OCCN(C)C)cc1)c1ccccc1", "outcome": "inactive"}
{"smiles": "FC(F)(I)C(F)(F)C(F)(F)C(F)(F)C(F)(F)C(F)(F)I", "outcome": "inactive"}
{"smiles": "CCCCC[C@H](O)CC(=O)CCc1ccc(O)c(OC)c1", "outcome": "inactive"}
{"smiles": "CCCCCCCCOC(=O)CCCCCCCCC(=O)OCCCCCCCC", "outcome": "inactive"}
{"smiles": "OCCC(F)(F)C(F)(F)C(F)(F)C(F)(F)C(F)(F)C(F)(F)C(F)(F)C(F)(F)F", "outcome": "inactive"}
{"smiles": "Cc1ccc(S(=O)(=O)O)c(C)c1", "outcome": "inactive"}
{"smiles": "Oc1cccc(O)c1", "outcome": "inactive"}
{"smiles": "CCc1nn(C2CCCCC2)c2cc(C3(C#N)CCC(C(=O)O)CC3)ccc12", "note": "(stereo not drawn)", "outcome": "inactive"}
{"smiles": "CCCOC(=O)c1ccc(O)cc1", "outcome": "inactive"}
{"smiles": "COc1cc(CCC(=O)CC(=O)CCc2ccc(O)c(OC)c2)ccc1O", "outcome": "inactive"}
{"smiles": "O=C(O)c1ccccc1C(c1ccc(O)cc1)c1ccc(O)cc1", "outcome": "inactive"}
{"smiles": "CCCCCCCCCCCCCC[N+](C)(C)C", "outcome": "inactive"}
{"smiles": "NC(=O)N1C(=O)C(C(=O)c2cc(Cl)cs2)c2cc(F)c(Cl)cc21", "note": "(stereo not drawn)", "outcome": "inactive"}
{"smiles": "CN(C)C=O", "outcome": "inactive"}
{"smiles": "CC(C)(C)c1ccc(O)c(C(C)(C)C)c1", "outcome": "inactive"}
{"smiles": "N#C[C@@H]1CC(F)(F)CN1C(=O)CNC1CC2CCC(C1)N2c1ncccn1", "note": "(stereo partly drawn)", "outcome": "inactive"}
{"smiles": "Cc1cc(CCN2CCN(c3nsc4ccccc34)CC2)cc2c1NC(=O)CC2(C)C", "outcome": "inactive"}
{"smiles": "CCCCCCC(=O)O", "outcome": "inactive"}
{"smiles": "NC(=O)N(O)[C@@H]1C=C[C@H](Oc2cccc(Oc3ccc(F)cc3)c2)C1", "outcome": "inactive"}
{"smiles": "COCC(C)O", "note": "(stereo not drawn)", "outcome": "inactive"}
